Records with an inconclusive call do not appear. Entries that show only a call come without a potency. Activity calls are given as the source filed them. Calls come from the whole dose curve; as a rule, active = well fitted activation curve with a large enough effect; inconclusive = small, poorly fitted or top-dose-only effect; inactive = flat fitted curve, though single readings scatter.
Test: Cellular Toxicity (caspase-3) Jurkat (AID 655);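 note: cells exposed to compound for 16 h at 37 °C before reading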
Conditions: Jurkat caspase-3 activation, luminescence; caspase-3 activation: at 92.2 µM (top of the series), DMSO = 0%, tamoxifen = 100%
Source text: NIH Chemical Genomics Center [NCGC]
NIH Molecular Libraries Screening Centers Network [MLSCN]
National Institutes of Environmental Health Sciences [NIEHS]
National Toxicology Program [NTP]
We have developed a 1536-well cell-based assay for quantitative high throughput screening (qHTS) against a number of cell lines to determine in vitro caspase 3/7 of small molecules. This particular assay uses the Jurkat cell line which is derived from human T cell leukemia.
NCGC Assay Protocol Summary:
The Caspase-Glo 3/7 assay (Promega) is a homogeneous method to measure caspase-3 and caspase-7 activities in cultured cells. The quantitation of caspase 3/7 activity is based on the cleavage of a peptide-aminoluciferin substrate. After caspase cleaves the substrate the free aminoluciferin is liberated and serves as the substrate of luciferase, which generates the light. The luminescent signal is proportional to amount of caspase 3/7 activity present.
Using the Caspase-Glo 3/7 assay, the amount of caspase 3/7 activity was measured in the Jurkat cell line with complete culture medium following compound treatment for 16 hours. The assay was performed in opaque white 1536-well plates. In the screen, tamoxifen and doxorubicin were used as positive controls. Library compounds were measured for their ability to cause the activation of caspase 3/7 in the cell line, as reflected by an increase in luminescence signal, in a concentration-dependent manner. Data were normalized to the controls for basal activity (DMSO only) and 100% stimulation (100 uM tamoxifen). AC50 values were determined from concentration-response data modeled with the standard Hill equation.
qHTS protocol for caspase 3/7 assay in Jurkat cells
[Step] [Parameter] [Value] [Description]
1. Reagent; 5 uL; 5000 Jurkat cells/well
3. Controls; 23 nL; Tamoxifen 0.23 uM to 100 uM & Doxorubicin 7.0 pM to 100 uM
4. Time; 16 hr; 37 °C incubation
5. Reagent; 5 uL; Caspase-Glo 3/7 reagent
6. Time; 20 min; Room Temperature
7. Detection; Luminescence; Viewlux plate reader
Keywords: caspase 3/7, apoptosis, Jurkat cell line, luminescence, NTPHTS, NTPHTS_NCGC, NIEHS, EPA, DSSTox, MLSMR, MLSCN, NIH Roadmap, qHTS, NCGC

Compound	Potency	caspase-3 activation
CC(C)OCC1CO1 (stereo not given)	inactive	–
Clc1nc2ccccc2nc1Cl	inactive	–
CC(=O)CC(=O)Nc1ccccc1	inactive	–
c1ccc2c(c1)ccc1ccccc12	inactive	–
OC1CCCCC1	inactive	–
COc1ccc([N+](=O)[O-])cc1N	inactive	–
CC(=O)Nc1cccc(C)c1	inactive	–
CCCCOC(=O)COc1ccc(Cl)cc1Cl	inactive	–
O=c1[nH]ncc2ccccc12	inactive	–
Nc1cc(C(=O)O)c(O)c(S(=O)(=O)O)c1	inactive	–
CC(C)S	inactive	–
NC(=O)c1ccc([N+](=O)[O-])cc1	inactive	–
CC/C=C/C/C=C/C/C=C/CCCCCCCC(=O)OCC	inactive	–
Cc1c(C(=O)O)c(O)cc2c1C(=O)c1c(O)c([C@H]3O[C@H](CO)[C@@H](O)[C@H](O)[C@H]3O)c(O)c(O)c1C2=O	inactive	–
Oc1c(Cl)cc(Cl)c(Cl)c1Cl	–	91.2% (active)
O=[N+]([O-])c1ccccc1Nc1ccccc1	inactive	–
O=CC(=O)c1ccccc1	inactive	–
O=C(O)/C=C/c1ccc(/C=C/C(=O)O)cc1	inactive	–
C=CC(=O)OCCCCCCOC(=O)C=C	inactive	–
O=[N+]([O-])c1cc(Cl)c(Cl)c(Cl)c1Cl	inactive	–

Compound	Potency	caspase-3 activation
OCC(CBr)(CBr)CBr	inactive	–
c1ccc(SCCSc2ccccc2)cc1	inactive	–
Nc1ccc2c(c1)C(=O)c1ccccc1C2=O	inactive	–
CCCCCCCC/C=C\CCCCCCCC(=O)N(CCO)CCO	–	96.6% (active)
CC(CCC(=O)O)(c1ccc(O)cc1)c1ccc(O)cc1	inactive	–
CCCCC(CC)COC(=O)COc1ccc(Cl)cc1Cl (stereo not given)	inactive	–
CCOC(=O)C1OC1c1ccccc1 (stereo not given)	inactive	–
CN(C)c1ccc(Cc2ccc(N(C)C)cc2)cc1	inactive	–
COc1ccc(C)cc1N	inactive	–
CC(=O)OC(C(=O)c1ccccc1)c1ccccc1 (stereo not given)	inactive	–
c1ccc2ncccc2c1	inactive	–
Cc1cccnc1	inactive	–
O=C(O)c1cc(N=Nc2ccc([N+](=O)[O-])cc2)ccc1O	inactive	–
CCC(Cl)CC(Cl)C(Cl)C(Cl)C(Cl)C(C)Cl (stereo not given)	inactive	–
CC(/C=C/C=C(C)/C=C/C(=O)O)=C\C=C\C=C(C)\C=C\C=C(C)\C=C\C(=O)O	inactive	–
c1ccc(Nc2cccc3ccccc23)cc1	inactive	–
CCN(CC)c1ccc2c(C)cc(=O)oc2c1	inactive	–
c1ccc(CSCc2ccccc2)cc1	inactive	–
CCCCC(CC)COP(=O)(OCC(CC)CCCC)OCC(CC)CCCC (stereo not given)	inactive	–
O=[N+]([O-])c1cccc(I)c1	inactive	–
